Assay results: the supplement of paper PMC10849652
Targets with a hit are over-represented here; the source holds about 8,800 in all. About 0.5% of all pairs of compound and target were hits. A number with no mark means an inactive call.

Legend:
Test in all cases: log2 fold change, soluble protein after heating vs DMSO (PISA); higher = thermal stabilisation; K562 lysate, 10 uM; active = over 0.2 and 3.5 SD of the protein, either way, in both replicates (recomputed)
[1] = compound: C#Cc1cccc(Nc2ncnc3cc(OCCOC)c(OCCOC)cc23)c1 [erlotinib]
Procedure, shortened: (§1)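 Quantification was by TMTpro 16plex LC-MS/MS with equalised channel sums, applied to the supernatant after 21,000xg for 90 min. Samples were crude K562 extract at 1 mg/mL protein in PBS pH 7.4 with 1 mM MgCl2, treated with 10 μM compound for 30 min, heated for 3 min across 48°C-58°C, pooled and brought to 0.5% NP-40 at 4°C. Values are log-two fold changes in thermal stability relative to solvent controls, from duplicates.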

[2] = compound: C/C(=N\NC(=O)C1=CC(=CC=C1)S(=O)(=O)N2CCOCC2)/C3=C(C=CC(=C3)Cl)O
Procedure, shortened: as §1

[3] = compound: C1=CC(=CC=C1C2=NC3=C(N2)C=C(C=C3)C(=O)N)OC4=CC=C(C=C4)Cl
Procedure, shortened: as §1

[4] = compound: C1=CC2=C(C=CC(=C2)/C=C\3/C(=O)NC(=NCC4=CC=CS4)S3)N=C1
Procedure, shortened: as §1

[5] = compound: C1=CC2=NC=CN=C2C=C1/C=C/3\C(=O)NC(=O)S3
Procedure, shortened: as §1

[6] = compound: C1=CC=C(C=C1)C2=NC(=C(N2)C3=CC=NC=C3)C4=CC(=C(C=C4)Cl)O
Procedure, shortened: as §1

[7] = compound: C1=CC=C2C(=C1)C3=NNC4=CC=CC(=C43)C2=O
Procedure, shortened: as §1

[8] = compound: C1CCN(C1)C(=O)NC2=CC=CC(=C2)NC3=NC=C(C(=N3)NCCC4=CN=CN4)Br
Procedure, shortened: as §1

[9] = compound: C1CN(CCC1(CC2=CC=C(C=C2)Cl)N)C3=NC=NC4=C3C=CN4
Procedure, shortened: as §1

[10] = compound: C1COCCN1CCN2C3=CC=CC=C3N=C2NC(=O)C4=CC(=CC=C4)[N+](=O)[O-] [IRAK-1-4 Inhibitor I]
Procedure, shortened: as §1

UniProt Q15717, sequence (Q15717 whole entry, looked up): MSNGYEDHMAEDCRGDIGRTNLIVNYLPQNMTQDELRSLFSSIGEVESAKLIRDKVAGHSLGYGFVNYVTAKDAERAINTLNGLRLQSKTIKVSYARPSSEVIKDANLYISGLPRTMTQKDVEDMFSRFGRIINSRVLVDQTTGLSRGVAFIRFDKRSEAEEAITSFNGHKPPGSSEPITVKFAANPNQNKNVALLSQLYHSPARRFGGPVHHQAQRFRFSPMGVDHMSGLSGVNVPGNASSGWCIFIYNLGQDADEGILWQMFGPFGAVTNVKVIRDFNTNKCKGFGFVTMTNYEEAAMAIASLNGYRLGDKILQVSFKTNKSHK
UniProt O14772, sequence (O14772 whole entry, looked up): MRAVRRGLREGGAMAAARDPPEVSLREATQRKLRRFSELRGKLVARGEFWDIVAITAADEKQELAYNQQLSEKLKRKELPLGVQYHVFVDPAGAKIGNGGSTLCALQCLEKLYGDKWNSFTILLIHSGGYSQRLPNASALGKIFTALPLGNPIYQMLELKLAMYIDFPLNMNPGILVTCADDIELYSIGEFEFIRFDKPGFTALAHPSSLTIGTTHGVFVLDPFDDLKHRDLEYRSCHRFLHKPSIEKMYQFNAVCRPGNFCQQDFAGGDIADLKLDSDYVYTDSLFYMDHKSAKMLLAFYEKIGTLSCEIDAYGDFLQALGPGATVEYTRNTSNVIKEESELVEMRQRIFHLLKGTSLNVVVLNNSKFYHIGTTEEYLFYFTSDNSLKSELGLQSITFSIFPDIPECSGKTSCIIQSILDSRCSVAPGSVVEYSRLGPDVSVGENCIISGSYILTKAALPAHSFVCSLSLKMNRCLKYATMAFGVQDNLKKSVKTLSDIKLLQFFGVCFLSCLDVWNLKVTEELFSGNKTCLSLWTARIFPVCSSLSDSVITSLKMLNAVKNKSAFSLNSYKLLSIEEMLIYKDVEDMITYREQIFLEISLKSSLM
UniProt P57678, sequence (P57678 whole entry, looked up): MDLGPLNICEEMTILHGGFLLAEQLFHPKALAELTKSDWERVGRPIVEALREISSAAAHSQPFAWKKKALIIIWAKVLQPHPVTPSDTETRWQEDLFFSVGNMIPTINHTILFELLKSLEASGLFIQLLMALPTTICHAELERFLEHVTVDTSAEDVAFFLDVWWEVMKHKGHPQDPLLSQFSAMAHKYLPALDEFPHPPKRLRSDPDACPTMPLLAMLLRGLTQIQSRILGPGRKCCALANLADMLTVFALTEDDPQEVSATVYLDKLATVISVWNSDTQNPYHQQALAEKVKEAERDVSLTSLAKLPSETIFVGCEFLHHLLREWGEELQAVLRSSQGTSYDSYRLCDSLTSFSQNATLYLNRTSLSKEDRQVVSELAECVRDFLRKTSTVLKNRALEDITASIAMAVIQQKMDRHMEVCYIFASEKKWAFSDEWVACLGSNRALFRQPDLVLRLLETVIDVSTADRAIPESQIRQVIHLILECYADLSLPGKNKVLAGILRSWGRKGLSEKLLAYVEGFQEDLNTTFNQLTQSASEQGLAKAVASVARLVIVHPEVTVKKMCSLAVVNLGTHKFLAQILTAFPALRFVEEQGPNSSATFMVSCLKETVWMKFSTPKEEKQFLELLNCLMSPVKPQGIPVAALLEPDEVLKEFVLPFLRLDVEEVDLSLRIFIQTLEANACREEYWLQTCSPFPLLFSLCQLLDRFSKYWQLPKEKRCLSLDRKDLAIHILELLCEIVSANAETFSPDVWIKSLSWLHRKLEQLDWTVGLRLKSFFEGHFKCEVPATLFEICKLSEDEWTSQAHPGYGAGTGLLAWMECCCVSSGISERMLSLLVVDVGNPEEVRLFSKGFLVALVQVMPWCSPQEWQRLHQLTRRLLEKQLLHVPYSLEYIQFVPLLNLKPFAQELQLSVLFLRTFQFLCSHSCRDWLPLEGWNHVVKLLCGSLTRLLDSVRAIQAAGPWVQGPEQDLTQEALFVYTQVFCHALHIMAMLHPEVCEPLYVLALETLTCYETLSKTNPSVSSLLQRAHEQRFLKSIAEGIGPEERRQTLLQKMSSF
UniProt P11474, sequence (P11474 whole entry, looked up): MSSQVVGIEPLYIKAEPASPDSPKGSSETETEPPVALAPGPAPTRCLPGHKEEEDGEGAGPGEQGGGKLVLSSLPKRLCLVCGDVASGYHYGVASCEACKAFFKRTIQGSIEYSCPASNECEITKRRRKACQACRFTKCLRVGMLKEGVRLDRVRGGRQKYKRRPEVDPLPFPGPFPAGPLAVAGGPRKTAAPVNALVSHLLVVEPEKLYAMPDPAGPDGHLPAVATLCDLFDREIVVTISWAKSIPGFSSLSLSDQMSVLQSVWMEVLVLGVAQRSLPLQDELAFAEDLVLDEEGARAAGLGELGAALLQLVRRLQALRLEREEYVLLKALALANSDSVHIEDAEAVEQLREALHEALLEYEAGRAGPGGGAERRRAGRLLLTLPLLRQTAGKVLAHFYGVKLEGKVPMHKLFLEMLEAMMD
UniProt P60981, sequence (P60981 whole entry, looked up): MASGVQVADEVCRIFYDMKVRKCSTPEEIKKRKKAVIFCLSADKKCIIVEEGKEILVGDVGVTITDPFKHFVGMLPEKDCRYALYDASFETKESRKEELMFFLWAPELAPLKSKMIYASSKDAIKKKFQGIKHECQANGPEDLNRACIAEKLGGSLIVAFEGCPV
UniProt Q14C86, sequence (Q14C86 whole entry, looked up): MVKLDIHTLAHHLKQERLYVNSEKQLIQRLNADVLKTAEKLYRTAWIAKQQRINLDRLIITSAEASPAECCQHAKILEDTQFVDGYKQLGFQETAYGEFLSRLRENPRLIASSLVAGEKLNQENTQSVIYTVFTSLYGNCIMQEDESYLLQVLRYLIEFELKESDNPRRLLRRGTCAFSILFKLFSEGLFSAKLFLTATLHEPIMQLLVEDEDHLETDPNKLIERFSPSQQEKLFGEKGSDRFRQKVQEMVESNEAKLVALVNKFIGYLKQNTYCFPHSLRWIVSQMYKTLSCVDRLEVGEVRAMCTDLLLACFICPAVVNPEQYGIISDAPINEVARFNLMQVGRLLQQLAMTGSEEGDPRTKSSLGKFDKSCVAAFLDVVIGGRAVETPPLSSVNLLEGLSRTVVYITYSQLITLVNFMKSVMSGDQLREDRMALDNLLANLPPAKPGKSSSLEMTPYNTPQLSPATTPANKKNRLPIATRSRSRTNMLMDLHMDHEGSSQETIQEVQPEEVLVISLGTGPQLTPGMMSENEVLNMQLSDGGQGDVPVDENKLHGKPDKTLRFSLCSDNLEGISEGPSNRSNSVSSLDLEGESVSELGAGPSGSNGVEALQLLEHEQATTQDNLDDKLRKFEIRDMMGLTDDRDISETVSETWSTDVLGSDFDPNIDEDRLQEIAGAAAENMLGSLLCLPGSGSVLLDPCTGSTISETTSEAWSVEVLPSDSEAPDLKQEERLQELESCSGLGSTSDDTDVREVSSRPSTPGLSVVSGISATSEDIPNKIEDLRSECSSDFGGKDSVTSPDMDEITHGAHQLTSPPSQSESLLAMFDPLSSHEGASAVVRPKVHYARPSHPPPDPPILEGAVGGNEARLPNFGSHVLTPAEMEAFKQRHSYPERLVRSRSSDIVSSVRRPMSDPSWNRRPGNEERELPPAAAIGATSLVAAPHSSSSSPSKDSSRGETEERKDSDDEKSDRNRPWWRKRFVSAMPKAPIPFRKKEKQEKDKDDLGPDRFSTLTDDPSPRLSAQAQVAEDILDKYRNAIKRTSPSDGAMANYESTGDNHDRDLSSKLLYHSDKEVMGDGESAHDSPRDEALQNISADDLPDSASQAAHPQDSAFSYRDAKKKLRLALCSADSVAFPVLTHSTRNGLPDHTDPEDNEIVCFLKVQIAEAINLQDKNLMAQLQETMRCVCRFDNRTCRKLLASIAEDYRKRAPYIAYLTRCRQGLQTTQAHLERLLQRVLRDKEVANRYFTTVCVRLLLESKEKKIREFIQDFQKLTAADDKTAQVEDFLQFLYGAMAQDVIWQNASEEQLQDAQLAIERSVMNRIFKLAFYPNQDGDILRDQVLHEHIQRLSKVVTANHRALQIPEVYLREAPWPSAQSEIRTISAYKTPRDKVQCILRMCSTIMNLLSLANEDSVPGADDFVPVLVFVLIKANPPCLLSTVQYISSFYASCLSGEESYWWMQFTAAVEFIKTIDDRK
UniProt Q56P03, sequence (Q56P03 whole entry, looked up): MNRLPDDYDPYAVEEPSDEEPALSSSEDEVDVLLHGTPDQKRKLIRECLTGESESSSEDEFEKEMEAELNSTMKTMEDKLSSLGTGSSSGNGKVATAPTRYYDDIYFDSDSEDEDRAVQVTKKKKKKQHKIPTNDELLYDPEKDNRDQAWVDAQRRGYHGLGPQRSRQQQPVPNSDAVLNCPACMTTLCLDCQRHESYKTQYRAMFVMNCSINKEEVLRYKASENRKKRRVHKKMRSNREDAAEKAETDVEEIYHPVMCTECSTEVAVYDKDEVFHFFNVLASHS
UniProt Q9NR50, sequence (Q9NR50 whole entry, looked up): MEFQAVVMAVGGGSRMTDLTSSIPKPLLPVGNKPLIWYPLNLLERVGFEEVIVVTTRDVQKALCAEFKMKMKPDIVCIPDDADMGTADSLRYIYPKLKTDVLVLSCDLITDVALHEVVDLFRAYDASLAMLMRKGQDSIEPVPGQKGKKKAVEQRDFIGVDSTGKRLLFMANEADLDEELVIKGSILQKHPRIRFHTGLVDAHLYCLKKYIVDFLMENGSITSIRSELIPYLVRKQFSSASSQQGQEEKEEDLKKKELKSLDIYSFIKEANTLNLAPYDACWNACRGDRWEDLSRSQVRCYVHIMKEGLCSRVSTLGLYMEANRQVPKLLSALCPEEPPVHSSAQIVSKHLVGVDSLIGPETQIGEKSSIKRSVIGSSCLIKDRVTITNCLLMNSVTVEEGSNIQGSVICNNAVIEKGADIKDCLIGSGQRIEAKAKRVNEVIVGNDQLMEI
UniProt Q6P4F2, sequence (Q6P4F2 whole entry, looked up): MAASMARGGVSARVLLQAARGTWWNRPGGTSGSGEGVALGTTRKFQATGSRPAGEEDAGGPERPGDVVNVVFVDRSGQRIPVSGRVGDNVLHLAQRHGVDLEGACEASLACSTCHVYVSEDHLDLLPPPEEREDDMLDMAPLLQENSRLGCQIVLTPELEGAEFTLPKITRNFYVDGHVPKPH

| Target | log2 fold change [1] | log2 fold change [2] | log2 fold change [3] | log2 fold change [4] | log2 fold change [5] | log2 fold change [6] | log2 fold change [7] | log2 fold change [8] | log2 fold change [9] | log2 fold change [10] |
| --- | --- | --- | --- | --- | --- | --- | --- | --- | --- | --- |
| DYNC1I2 isoform 2 (UniProt Q13409) | -0.012 | -0.032 | 0.108 | -0.088 | -0.127 | -0.002 | 0.055 | 0.005 | -0.006 | 0.01 |
| FMNL1 isoform 3 (UniProt O95466) | -0.045 | 0.045 | -0.006 | -0.102 | -0.062 | -0.004 | 0.018 | -0.006 | 0.019 | -0.009 |
| EHD2 (UniProt Q9NZN4) | 0.048 | -0.167 | -0.043 | -0.063 | 0.012 | -0.002 | -0.071 | -0.004 | 0.012 | 0.01 |
| FPGT (UniProt O14772) | 0.031 | -0.005 | -0.003 | 0.011 | 0.023 | -0.002 | -0.108 | 0.006 | -0.013 | 0.023 |
| DYRK1A (UniProt Q13627) | -0.061 | -0.057 | -0.004 | 0.186 | 0.175 | 0.016 | 0.084 | -0.008 | -0.034 | -0.046 |
| GEMIN4 (UniProt P57678) | 0.023 | -0.029 | -0.036 | 0.046 | 0.038 | -0.017 | -0.032 | -0.004 | 0.018 | -0.023 |
| EAPP (UniProt Q56P03) | 0.012 | 0.349 (active) | 0.018 | 0.098 | 0.073 | 0.011 | -0.094 | 0.024 | 0.103 | -0.014 |
| FKBP1A (UniProt P62942) | -0.024 | 0.063 | 0.015 | -0.061 | 0 | 0.024 | 0.091 | -0.044 | 0.062 | 0.071 |
| EED, A0A5F9ZI63 | 0.019 | 0.042 | -0.033 | 0.017 | -0.019 | -0.012 | 0.003 | 0.003 | 0.023 | 0.021 |
| GAPVD1 isoform 6 (UniProt Q14C86) | 0.01 | 0 | -0.051 | 0.01 | 0.019 | 0 | -0.013 | 0.007 | -0.025 | -0.015 |
| FDFT1 (UniProt P37268) | -0.002 | -0.072 | -0.038 | 0.176 | 0.001 | 0.211 | 0.115 | 0.005 | 0.024 | -0.014 |
| EGLN1 (UniProt Q9GZT9) | 0.006 | 0.016 | 0.034 | 0.028 | -0.027 | 0.006 | -0.005 | 0.015 | -0.019 | -0.021 |
| GDPD1 (UniProt Q8N9F7) | -0.037 | 0.248 | -0.112 | 0.001 | -0.041 | 0.011 | -0.024 | 0.032 | 0.086 | 0.038 |
| EIF3I (UniProt Q13347) | 0.013 | 0.033 | -0.029 | 0.001 | 0.022 | 0 | -0.026 | 0.004 | -0.007 | -0.039 |
| FBRSL1, A0A3B3IRR3 | -0.014 | -0.021 | 0.042 | -0.03 | 0 | -0.028 | -0.199 | 0.043 | -0.015 | -0.024 |
| ERBIN isoform 8 (UniProt Q96RT1) | 0 | -0.002 | -0.008 | 0.044 | -0.032 | -0.001 | -0.034 | 0.007 | 0.023 | -0.034 |
| ESRRA (UniProt P11474) | 0.065 | 0.171 | -0.037 | 0.06 | -0.131 | -0.033 | -0.112 | -0.018 | 0.2 | 0.029 |
| FBXO30 (UniProt Q8TB52) | 0.006 | -0.064 | -0.031 | 0.014 | -0.038 | -0.008 | 0.042 | -0.014 | -0.007 | -0.018 |
| EIF2B3 (UniProt Q9NR50) | 0.01 | 0.029 | -0.019 | -0.009 | 0.024 | 0.001 | -0.003 | 0.014 | 0.018 | -0.01 |
| GGT7 (UniProt Q9UJ14) | -0.04 | 0.07 | 0.021 | -0.116 | 0.094 | -0.059 | 0.018 | 0.026 | -0.023 | 0.027 |
| GAMT (UniProt Q14353) | 0.018 | -0.008 | 0.033 | -0.008 | -0.01 | -0.016 | 0.036 | 0.035 | 0.066 | -0.001 |
| FAM114A2 (UniProt Q9NRY5) | -0.039 | -0.068 | 0.141 | -0.028 | -0.1 | -0.052 | 0.02 | -0.045 | -0.104 | -0.002 |
| FDX2 (UniProt Q6P4F2) | -0.051 | 0.063 | 0.044 | 0.065 | -0.009 | -0.041 | -0.054 | -0.402 | -0.17 | 0.05 |
| GEMIN5 (UniProt Q8TEQ6) | -0.001 | 0.004 | -0.012 | 0.015 | 0.032 | -0.006 | -0.034 | 0 | -0.006 | -0.025 |
| EIF2AK1 (UniProt Q9BQI3) | -0.016 | 0.087 | 0.017 | -0.02 | 0.029 | -0.027 | -0.016 | -0.02 | -0.006 | -0.01 |
| GART (UniProt P22102) | -0.007 | 0.022 | -0.025 | -0.013 | 0.016 | 0.015 | -0.011 | -0.001 | -0.003 | 0.005 |
| EWSR1 isoform 5 (UniProt Q01844) | -0.135 | -0.037 | -0.1 | 0.012 | 0.015 | 0.037 | 0.015 | -0.009 | -0.028 | 0.018 |
| ELAVL1 isoform 2 (UniProt Q15717) | 0.047 | 0.008 | 0.019 | 0.025 | -0.017 | 0.001 | -0.069 | -0.027 | 0.036 | -0.051 |
| FADS1, A0A0A0MR51 | -0.006 | -0.033 | -0.008 | 0.085 | -0.026 | -0.012 | 0.05 | -0.002 | -0.064 | -0.026 |
| DSTN (UniProt P60981) | -0.038 | -0.027 | -0.007 | 0.014 | 0.013 | 0 | 0.005 | -0.021 | -0.012 | -0.007 |
